Records with an inconclusive call do not appear. Active and inactive are the calls of the source. The call rests on the fitted dose curve; in most records, active means well fitted inhibition curve with a large enough effect; inconclusive means small, poorly fitted or top-dose-only effect; inactive means flat fitted curve, though single readings scatter.
Columns and labels:
FAB9 = test: qHTS profiling for inhibitors of Plasmodium falciparum proliferation (AID 504749); conditions: P. falciparum in erythrocytes, SYBR Green DNA, 72 h; series mostly up to 28.7 µM
How it was run: (§1)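 Parasite proliferation within erythrocytes, 72 h exposure. Endpoint: SYBR Green I fluorescence after overnight lysis at room temperature. Controls: 0.29 uM artemisinin, DMSO.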

GB4 = test: as above; conditions: P. falciparum in erythrocytes, SYBR Green DNA, 72 h; series mostly up to 28.7 µM
How it was run: as §1

HB3 = test: as above; conditions: P. falciparum in erythrocytes, SYBR Green DNA, 72 h; series mostly up to 28.7 µM
How it was run: as §1

ICS = test: as above; conditions: P. falciparum in erythrocytes, SYBR Green DNA, 72 h; series mostly up to 28.7 µM
How it was run: as §1

JCK = test: as above; conditions: P. falciparum in erythrocytes, SYBR Green DNA, 72 h; series mostly up to 28.7 µM
How it was run: as §1

N140 = test: as above; conditions: P. falciparum in erythrocytes, SYBR Green DNA, 72 h; series mostly up to 28.7 µM
How it was run: as §1

P93_24 = test: as above; conditions: P. falciparum in erythrocytes, SYBR Green DNA, 72 h; series mostly up to 28.7 µM
How it was run: as §1

P94_40 = test: as above; conditions: P. falciparum in erythrocytes, SYBR Green DNA, 72 h; series mostly up to 28.7 µM
How it was run: as §1

PAD = test: as above; conditions: P. falciparum in erythrocytes, SYBR Green DNA, 72 h; series mostly up to 28.7 µM
How it was run: as §1

PC15 = test: as above; conditions: P. falciparum in erythrocytes, SYBR Green DNA, 72 h; series mostly up to 28.7 µM
How it was run: as §1

PC26 = test: as above; conditions: P. falciparum in erythrocytes, SYBR Green DNA, 72 h; series mostly up to 28.7 µM
How it was run: as §1

PC49 = test: as above; conditions: P. falciparum in erythrocytes, SYBR Green DNA, 72 h; series mostly up to 28.7 µM
How it was run: as §1

SC27B = test: as above; conditions: P. falciparum in erythrocytes, SYBR Green DNA, 72 h; series mostly up to 28.7 µM
How it was run: as §1

TAB109 = test: as above; conditions: P. falciparum in erythrocytes, SYBR Green DNA, 72 h; series mostly up to 28.7 µM
How it was run: as §1

TAB113 = test: as above; conditions: P. falciparum in erythrocytes, SYBR Green DNA, 72 h; series mostly up to 28.7 µM
How it was run: as §1

TAB165 = test: as above; conditions: P. falciparum in erythrocytes, SYBR Green DNA, 72 h; series mostly up to 28.7 µM
How it was run: as §1

W2 = test: as above; conditions: P. falciparum in erythrocytes, SYBR Green DNA, 72 h; series mostly up to 28.7 µM
How it was run: as §1

CRL-7250 = normal cell line; test: Cytotoxic Profiling of Annotated Libraries Using Quantitative High-Throughput Screening (AID 1296008); conditions: Five cell lines viability, CellTiter-Glo ATP luminescence, 48-72 h; max response: active compounds read low; on max response: on the % scale 0 is the no-effect control and ±100 the full control effect
How it was run: (§2)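 Compounds were pin-transferred onto cells and incubated 48 or 72 hr at 37 degree Celsius, 95% humidity. CellTiter-Glo was added, plates sat 10 min at room temperature, then ATP-coupled luminescence was imaged as the viability read-out.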

HEK293 = test: as above; conditions: Five cell lines viability, CellTiter-Glo ATP luminescence, 48-72 h; max response: active compounds read low
How it was run: as §2

HaCat = test: as above; conditions: Five cell lines viability, CellTiter-Glo ATP luminescence, 48-72 h; max response: active compounds read low
How it was run: as §2
Further: nearly all actives have a fitted effect of over 60% in size.
Potency means the concentration at half of the fitted maximal effect.

CCCCCCCCCCCCCCCC(=O)NCCO
inactive: Potency (FAB9) | Potency (GB4) | Potency (HB3) | Potency (ICS) | Potency (JCK) | Potency (N140) | Potency (P93_24) | Potency (P94_40) | Potency (PAD) | Potency (PC15) | Potency (PC26) | Potency (PC49) | Potency (SC27B) | Potency (TAB109) | Potency (TAB113) | Potency (TAB165) | Potency (W2) | outcome (CRL-7250) | outcome (HEK293) | max response (HaCat) -5.78%

CC[C@@]1(c2ccccc2)NC(=O)N(C)C1=O
inactive: Potency (FAB9) | Potency (GB4) | Potency (HB3) | Potency (ICS) | Potency (JCK) | Potency (N140) | Potency (P93_24) | Potency (P94_40) | Potency (PAD) | Potency (PC15) | Potency (PC26) | Potency (PC49) | Potency (SC27B) | Potency (TAB109) | Potency (TAB113) | Potency (TAB165) | Potency (W2) | max response (CRL-7250) -4% | outcome (HEK293) | outcome (HaCat)

O=C1NS(=O)(=O)c2ccccc21
inactive: Potency (FAB9) | Potency (GB4) | Potency (HB3) | Potency (ICS) | Potency (JCK) | Potency (N140) | Potency (P93_24) | Potency (P94_40) | Potency (PAD) | Potency (PC15) | Potency (PC26) | Potency (PC49) | Potency (SC27B) | Potency (TAB109) | Potency (TAB113) | Potency (TAB165) | Potency (W2) | max response (CRL-7250) -9.05% | outcome (HEK293) | outcome (HaCat)

C[C@H](N)[C@H](O)c1cccc(O)c1
inactive: Potency (FAB9) | Potency (GB4) | Potency (HB3) | Potency (ICS) | Potency (JCK) | Potency (N140) | Potency (P93_24) | Potency (P94_40) | Potency (PAD) | Potency (PC15) | Potency (PC26) | Potency (PC49) | Potency (SC27B) | Potency (TAB109) | Potency (TAB113) | Potency (TAB165) | Potency (W2) | max response (CRL-7250) -3.27% | outcome (HEK293) | outcome (HaCat)

CCCOC(=O)c1ccccc1
inactive: Potency (FAB9) | Potency (GB4) | Potency (HB3) | Potency (ICS) | Potency (JCK) | Potency (N140) | Potency (P93_24) | Potency (P94_40) | Potency (PAD) | Potency (PC15) | Potency (PC26) | Potency (PC49) | Potency (SC27B) | Potency (TAB109) | Potency (TAB113) | Potency (TAB165) | Potency (W2) | max response (CRL-7250) -5.05% | outcome (HEK293) | outcome (HaCat)

Cc1cc(N)c2ccccc2[n+]1CCCCCCCCCC[n+]1c(C)cc(N)c2ccccc21
inactive: max response (HaCat) -1.45%
active: Potency (FAB9) 199 nM | Potency (GB4) 144 nM | Potency (HB3) 794 nM | Potency (ICS) 100 nM | Potency (JCK) 1.12 µM | Potency (N140) 251 nM | Potency (P93_24) 70.8 nM | Potency (P94_40) 7.08 µM | Potency (PAD) 2.24 µM | Potency (PC15) 282 nM | Potency (PC26) 510 nM | Potency (PC49) 126 nM | Potency (SC27B) 0.0316 nM | Potency (TAB109) 4.47 µM | Potency (TAB113) 126 nM | Potency (TAB165) 100 nM | Potency (W2) 102 nM | Potency (CRL-7250) 14.6 µM | Potency (HEK293) 1.3 µM

CCn1cc(C(=O)O)c(=O)c2cnc(N3CCNCC3)nc21
inactive: Potency (FAB9) | Potency (GB4) | Potency (HB3) | Potency (JCK) | Potency (N140) | Potency (P93_24) | Potency (P94_40) | Potency (PAD) | Potency (PC15) | Potency (PC26) | Potency (PC49) | Potency (SC27B) | Potency (TAB109) | Potency (TAB113) | Potency (TAB165) | Potency (W2) | max response (CRL-7250) -6.3% | outcome (HEK293) | max response (HaCat) -4.47%

CCCc1c(OCCCCc2nn[nH]n2)ccc(C(C)=O)c1O
inactive: Potency (FAB9) | Potency (GB4) | Potency (HB3) | Potency (ICS) | Potency (JCK) | Potency (N140) | Potency (P93_24) | Potency (P94_40) | Potency (PAD) | Potency (PC15) | Potency (PC26) | Potency (SC27B) | Potency (TAB109) | Potency (TAB113) | Potency (TAB165) | max response (CRL-7250) -1.12% | outcome (HEK293) | outcome (HaCat)

CCC(=O)c1ccc(O)cc1
inactive: Potency (FAB9) | Potency (GB4) | Potency (HB3) | Potency (ICS) | Potency (JCK) | Potency (N140) | Potency (P93_24) | Potency (P94_40) | Potency (PAD) | Potency (PC15) | Potency (PC26) | Potency (PC49) | Potency (SC27B) | Potency (TAB109) | Potency (TAB113) | Potency (TAB165) | Potency (W2) | max response (CRL-7250) 4.24% | outcome (HEK293) | outcome (HaCat)

C#CCN(C)Cc1ccccc1
inactive: Potency (FAB9) | Potency (GB4) | Potency (HB3) | Potency (ICS) | Potency (JCK) | Potency (N140) | Potency (P93_24) | Potency (P94_40) | Potency (PAD) | Potency (PC15) | Potency (PC26) | Potency (PC49) | Potency (SC27B) | Potency (TAB109) | Potency (TAB113) | Potency (TAB165) | Potency (W2) | max response (CRL-7250) 4.31% | max response (HEK293) -27.7% | outcome (HaCat)

From PubChem BioAssay (NCATS)
